Assay outcomes as filed in PubChem.
Sampled rows, rich in hits. Any-hit rate of the full collection: about 21%.
Shiga toxin inh: inhibitors of Shiga toxin in Vero cells. Vero cells, Shiga toxin protein synthesis inhibition reporter. inhibition, % at 38.7 µM. 290,000 compounds, 9.2% hits. AID 2315; in the data active means inhibition mostly above about 28%, no sharp cut-off; inactive means mostly below about 43%; further: 0% is about no effect
CHX counter: counter-screen hit for Shiga toxin inhibitors, cycloheximide | cell reporter, cycloheximide protein synthesis inhibition counterscreen | 300,000 compounds, 12% hits | max response, % | AID 2314; in the data active means max response mostly above about 13%, no sharp cut-off; inactive means mostly below about 14%; further: read at 38.3 µM for the half of the compounds with a filed dose; 0% is about no effect
Sm TGR inh: S. mansoni TGR enzyme inhibition; 360,000 compounds, 3% hits; purified TGR, DTNB reduction, TNB absorbance 405 nm; Q962Y6; AID 485364; Potency, µM (titrated, usually from 114 µM), inactives show at the top dose activity change, negative = inhibition, most hits filed as inhibitors; further: potency means the concentration at half of the fitted maximal effect; on the % scale 0 is the no-effect control and ±100 the full control effect; nearly all actives have a fitted effect of over 60% in size
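TGR 20 nM + NADPH 100 uM (dispensed conc.), cpd preinc 15 min RT; start with NADPH (500 uM addition) then DTNB (15 mM addition). Kinetic TNB absorbance, 405 nm filter. Four-parameter Hill fit across titration.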
Pf growth 48h: inhibits P. falciparum growth in the first generation, 48 h. P. falciparum luciferase growth in erythrocytes, 48 h. Potency, µM (doses to about 28.7 µM), without a hit: top-dose activity change, negative = inhibition, most hits filed as inhibitors. 310,000 compounds, 5.9% hits; further: potency means the concentration at half of the fitted maximal effect; on the % scale 0 is the no-effect control and ±100 the full control effect
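Parasite viability was followed by luminescence of a genomically integrated firefly luciferase. Cultures held 0.1% parasitemia at 2% hematocrit (final), incubated under 5% CO2 at 37 C.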
NS1 inh: blocks influenza NS1 protein function; 270,000 compounds, 0.4% hits; Potency, µM (doses to about 46.1 µM), inactives show at the highest dose activity, positive = more growth; calls by dose curve; further: potency means the concentration at half of the fitted maximal effect; actives are rising curves; nearly all actives have a fitted effect of over 50% in size
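In this qHTS, NS1 from influenza A is expressed in budding yeast, where it slows growth. Cells are switched from glucose to 2% galactose medium (pH 6.0, -URA), treated with compound, and growth recovery is read at OD600.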
Pf growth 96h: P. falciparum growth inhibition at 96 hours; P. falciparum luciferase reporter growth, 96 h; Potency, µM (series often up to 28.7 µM), for inactives: at the highest dose activity change, negative = inhibition, usual class: inhibitors; 320,000 compounds, 6.9% hits; further: potency means the concentration at half of the fitted maximal effect; on the % scale 0 is the no-effect control and ±100 the full control effect
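Infected RBCs, 2% Hct / 0.05% parasitemia final; luciferase-reporter P. falciparum; cpd 96 h, 37 C, 5% CO2; luciferase detection reagent; luminescence.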
* = called active by the depositor; i = inactive; ? = inconclusive; . = no result shown; [ ] = another dose, or the depositor's remark. Unless noted, the call rests on the fitted dose curve; in most records, active means well fitted curve in the direction sought with a large enough effect; inconclusive means small, poorly fitted or top-dose-only effect, or another doubt; inactive means no such curve, though single readings can be large; an effect the other way counts as inactive or inconclusive.

SMILES | Shiga toxin inh | CHX counter | Sm TGR inh | Pf growth 48h | NS1 inh | Pf growth 96h
CC1CCC(NC(=O)C2CCN(c3c4c(nc5ncnn35)CCC4)CC2)CC1 (stereo not drawn) | 48.8* | 19.9* | 5.4% | ? | 5.4% | 35.6%
CCCS(=O)(=O)Nc1ccc(N2CCCCC2)c(S(=O)(=O)Nc2ccccc2OC)c1 | . | . | 3.8% | 10.4µM* | . | 13.1µM*
Cc1nn(C)cc1CN(C)C(=O)c1nn2c(c1Br)NC(c1cccs1)CC2C(F)(F)F (stereo not drawn) | -14.1 | -3.6 | -0.5% | 13.1µM* | -3.6% | 5.22µM*
O=c1[nH]c2ccc(N=Cc3c(O)ccc4cc(Br)ccc34)cc2[nH]1 | -8.2 | -3.8 | 31.6µM* | 20.8% | 1.3% | 29.5%
O=C(c1cc2ccccc2oc1=O)N(Cc1cccs1)Cc1ccccc1Cl | 60.4* | 44.6* | 0.3% | ? | 6.2% | -19.5%
COc1ccc(-c2ccc(=O)n(CC(=O)NCCc3ccccc3)n2)cc1 | . | . | 3.7% | . | . | .
CCC(Sc1ccc2nnc(CCNS(=O)(=O)c3ccc(OC)cc3)n2n1)C(=O)OC (stereo not drawn) | 5.9 | -3.1 | -1.9% | 5.6% | . | 7.38µM*
O=C(CSc1nnc(-c2ccccc2O)o1)N1CCCCC1 | 41.6* | 28.3* | 3.4% | 73.0% | 3.5% | ?
CCCc1cc(=O)oc2cc(C)cc(OCC(=O)NCCN3CCOCC3)c12 | -6.1 | -2.4 | -6.3% | -16.9% | -2.0% | ?
CCN(CC)CCNC(=O)C1CCN(C(=O)c2cnn(-c3ccccc3)c2-n2cccc2)CC1 | . | . | 3.9% | . | . | .
COc1ccc(C(=O)C(OC(=O)CNC(=O)c2ccco2)c2ccccc2)cc1 (stereo not drawn) | -14.5 | 14.4 | 17.8µM* | 49.1% | -40.8% | -17.5%
COc1ccc(CCN2C(=O)CN(C3CCC(C)CC3)C(=O)C2c2ccc(OC(C)C)c(OC)c2)cc1OC (stereo not drawn) | . | . | 10.7% | . | . | .
Cc1ccc(OCCC(=O)OCC(=O)Nc2ccc3[nH]c(=O)[nH]c3c2)cc1 | . | . | -26.6% | 17.9% | . | 27.9%
CN(C)S(=O)(=O)c1cccc(NC(=O)COC(=O)/C=C/c2ccc3c(c2)OCO3)c1 | 70.7 | 16.4* | 5.4% | 82.2% | 9.5% | 14.8%
Cc1ccc(CC2C(=O)N(c3cc(C)ccc3C)C(=O)C2C)cc1 (stereo not drawn) | -5.0 | -2.2 | 9.9% | 38.6% | -20.9% | ?
Cc1cc(S(=O)(=O)NCc2ccccc2)ccc1OCC(=O)NCC1CCCO1 (stereo not drawn) | -16.4 | -5.4 | . | 3.2% | -0.5% | -11.9%
Cc1[nH]n(-c2ccccc2)c(=O)c1-c1cccc(Cl)c1 | -16.9 | 1.6 | 3.6% | 1.65µM* | -55.9% | 1.47µM*
COc1ccccc1N1CCN(CC(=O)N2CCCC2)CC1 | -1.1 | 1.1 | -8.9%[57.1 µM] | 19.3% | -3.0% | ?
Cc1c(NC(=O)CCCCCN2C(=O)c3ccccc3C2=O)c(=O)n(-c2ccccc2)n1C | 7.5 | 1.1 | -0.5% | 2.7% | -5.1% | 5.3%
CC(=O)c1ccc(N(C(=O)Cn2nnc3ccccc32)C(C(=O)NCc2ccccc2)c2ccccn2)cc1 (stereo not drawn) | 76.4* | 47.4* | -1.3% | -0.9% | -7.9% | 6.9%
CCC(C)(C)NC(=O)C(c1ccco1)N(C(=O)Cn1nnc2ccccc21)c1ccc2c(c1)OCO2 (stereo not drawn) | -7.5 | 4.9 | -1.7% | ? | -7.1% | 7.38µM*
Cc1c(Cl)cccc1NC(=O)Nc1c(C)n(C)n(-c2ccccc2)c1=O | -14.1 | -1.3 | 0.1% | 8.3% | -5.6% | -16.8%
Cc1ccc(/C=C/C(=O)OCC(=O)Nc2cccc(S(=O)(=O)N(C)C)c2)o1 | 17.3 | 13.6* | ? | 48.2% | -13.0% | -2.7%
CC(=O)Nc1ccc(-n2cnnn2)cc1 | 18.1 | -2.1 | -26.7% | 16.3% | -1.1% | -11.8%
O=C(Cc1ccc(Cl)cc1Cl)NC1CCCCCC1 | 13.6 | -2.4 | 6.2% | -2.7% | -5.1% | -23.7%
SMILES | Shiga toxin inh | CHX counter | Sm TGR inh | Pf growth 48h | NS1 inh | Pf growth 96h
Cc1ccc(C)c(NC(=O)CCN2CCC(C)CC2)c1 | -16.1 | -2.0 | ? | 9.8% | -2.4% | 5.22µM*
COc1cc(Br)c(CCNC(=O)c2ccco2)cc1OC | -5.5 | -3.4 | -26.7% | 5.22µM* | -0.1% | ?
CCCOc1ccc(C(=O)CCC(=O)OCC(=O)Nc2ccc(OCC)cc2)cc1 | 21.4 | 7.3 | 3.7% | 18.3% | 1.3% | 54.0%
O=C(CSc1nnc(CNC(=O)c2c(F)cccc2Cl)o1)Nc1ccccc1F | . | . | 1.5% | . | . | .
c1ccc(-c2noc(-c3cccc4ccccc34)n2)cc1 | 50.1* | 54.4* | 5.0% | 243.2% | -16.5% | 343.7%
O=C(NCCc1ccc(F)cc1)N1CCOCC1 | 22.6 | 18.1* | 1.7% | 37.9% | 24.5% | .
CC1=C(c2ccc(C)c(C)c2)S(=O)(=O)N=C1N1CCC(C(=O)NCCc2ccco2)CC1 | . | . | -13.5% | . | . | .
Oc1cccc(/C=N/NC(=S)NCCN2CCOCC2)c1O | 16.4 | 1.2 | -1.8% | ? | -2.3% | ?
COc1cc2c(cc1NC(=O)COC(=O)CNC(=O)c1ccccc1)oc1ccccc12 | 48.8* | 31.5* | 9.8% | 43.8% | -37.7% | 110.7%
O=C(Nc1ccc(N2CCN(C(=O)c3cccs3)CC2)cc1)c1ccccc1F | 26.6 | 7.0 | -8.1% | ? | -1.4% | 57.5%
CC(=O)Nc1ccc(Nc2cc(C(C)C)nc3c(-c4ccccc4)c(C)nn23)cc1 | 18.3 | 7.2 | 3.3% | ? | -56.5% | 13.1µM*
Cc1ccc(-c2nc(CS(=O)CC(=O)NCCCc3ccccc3)c(C)o2)cc1 (stereo not drawn) | 2.4 | 22.0* | 35.5µM* | 1.9% | 12.3% | ?
Cc1ccccc1-c1nnc(SCC(=O)N(C)C2CCCCC2)o1 | . | . | -1.0% | . | . | .
Cc1ccc(C#CC[N+](C)(C)CC#Cc2ccccc2)cc1 | 1.7 | 0.9 | . | 2.33µM* | 6.8% | 5.86µM*
N/C(=N\OC(=O)N1CCOCC1)c1ccc(Cl)cc1 | 52.6* | 55.2* | 1.0% | 9.28µM* | -8.0% | ?
CN1C(C(=O)Nc2cccc(O)c2)=CC(c2ccco2)=NS1(=O)=O | 7.8 | 10.4* | -5.3% | 54.4% | 16.2% | 24.4%
Cc1nn(C)c(C)c1CN(C)C(=O)c1cc2n(n1)C(C(F)(F)F)CC(c1cccs1)N2 (stereo not drawn) | -12.1 | -3.3 | 0.1% | ? | -2.8% | 9.28µM*
COc1ccc(C(=O)C[n+]2cn(C(F)F)c3ccccc32)c(F)c1 | 27.8 | 43.9 | 10µM* | 41.9% | . | 42.5%
N#CCc1cnc2ccccc2n1 | 68.9* | 18.3* | -1.5% | -4.1% | 5.4% | 0.0%
COc1ccc(CCNC(=O)CCn2c(=O)[nH]c3cc(OC)c(OC)cc3c2=O)cc1OC | 7.2 | -4.1 | -30.5% | ? | -0.7% | 2.7%
COc1ccc(C2(C)NC(=O)N(CC(=O)NCc3ccccc3F)C2=O)cc1 (stereo not drawn) | -13.8 | 1.6 | -9.6% | -17.3% | -6.1% | -6.2%
COCCCNC(=S)N/N=C/c1ccc(O)cc1O | 32.4 | 11.7 | -8.2% | 29.9% | 2.5% | -4.2%
Cc1ccc(OCCn2nnc3ccccc32)cc1C | 47.6* | 45.1* | -15.3% | 96.8% | -26.8% | ?
